Source: PubChem BioAssay (NCI)
About 83,000 compounds went through this panel and 20% of them were active in at least one assay; those are over-represented in the sample as a whole.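 Note: values are percent growth. 100 is the growth of untreated cells, values between 100 and 0 indicate rising inhibition; between -100 and 0 indicates cell death.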 A number with no mark means an inactive call. Calls of active or inactive are those of the source. Rule for the calls: active = growth percent below 10; inactive = the rest.

Tested on: HL-60(TB) leukemia
Assay: NCI-60 one-dose screen, 48 h (100 = growth as untreated, 0 = no growth, -100 = all killed)
Details: 10 µM unless noted

| Structure (SMILES) | growth |
| --- | --- |
| CCOC(=O)c1csc(NC(=O)COc2ccc(/C=C3\Oc4ccccc4C3=O)cc2)n1 | 7.24% (active) |
| C#CCOc1ccc2ncnc(Nc3cccc(CNC(=O)C=C)c3)c2c1 | 97.4% [8.25 µM] |
| Cn1cc(-c2nc(-c3c[nH]c4ccccc34)cs2)c2cccnc21 | 6.19% (active) |
| C=C1C(=O)O[C@H]2[C@H]1CC/C(COC(=O)n1ccnc1)=C\CC[C@@]1(C)O[C@@H]21 | 64.3% |
| CCN(CC)CCN1c2nc3ccccc3cc2Sc2cc3ccccc3nc21 | -21.1% (active) |
| CCc1ccccc1-n1[nH]c(C)c(C=N)c1=O | 98.3% |
| Cn1c2ccccc2c2c3c(c4c5cccnc5[nH]c4c21)C(=O)N(O)C3=O | 17.2% |
| CCC(C)C1NC(=O)C(NC(=O)c2c3nc4c(C(=O)NC5C(=O)NC(C(C)CC)C(=O)N6CCCC6C(=O)N(C)CC(=O)N(C)C(C(C)C)C(=O)OC5C)ccc(C)c4oc-3c(C)c(=O)c2N)C(C)OC(=O)C(C(C)C)N(C)C(=O)CN(C)C(=O)C2CCCN2C1=O (stereo not given) | -13.9% (active) |
| C=C1c2nc3ccccc3n2C=C(c2ccc(Cl)cc2)N1Cc1ccc(OC)cc1 | 53% |
| CCOc1ccc(N2C(N)=NC(N)=NC2(C)C)cc1 | 16.4% |
| N#Cc1cnc2cc(OC[C@@H](O)CO)c(NC(=O)C3CCCC3)cc2c1Nc1ccc(OCc2cccc(F)c2)c(Cl)c1 | -28.8% (active) |
| Cc1cc(C2(c3cc(C)c(O)cc3C)OS(=O)(=O)c3ccccc32)c(C)cc1O | 87.8% |
| Cl[C@@H]1CCO[C@H](c2cc3ccccc3c3ccccc23)C1 | 92.9% |
| C=CN(C(=O)N1CCN(c2cc3c(cc2F)c(=O)c(C(=O)O)cn3C2CC2)CC1)c1nc(-c2ccc(C)cc2)cs1 | -27.2% (active) |
| CCc1c(Nc2ccccc2C)nc(N)[nH]c1=O | 88.9% |
| CCCCC[C@H]1C/C=C2/C(=O)C(Cl)=C[C@@H]2C/C=C\CCCC(=O)O[C@@H](CCCCC)C/C=C2/C(=O)C(Cl)=C[C@@H]2C/C=C\CCCC(=O)O1 | -19.1% (active) |
| [Cu+].[NH-][C@H]1C[N-]C(=O)[C@H]([C@H]2CCN=C(N)N2)[N-]C(=O)/C(=C\NC(N)=O)[N-]C(=O)[C@H](CNC(=O)C[C@@H](N)CCCN)[N-]C(=O)[C@H](CO)[N-]C1=O | 104% |
| COc1cc2c(cc1OC)-c1ccc3cc4c(cc3c1N(CCN1CCCC1)C2)OCO4 | -39.7% (active) |
| CC(C)CNCC(O)COc1ccc(C(C)(C)c2ccc(OCC(O)CNCC(C)C)cc2)cc1 (stereo not given) | 26% |
| COc1cc(Nc2ccnc(NCCCNc3ccnc4cc(Cl)ccc34)n2)cc(OC)c1 | -76.9% (active) |

| Structure (SMILES) | growth |
| --- | --- |
| CCOC(=O)c1ccc2c(c1)c1c(C)c3cccnc3c(C)c1n2C | 77.4% |
| COc1ccc(-c2nc3c(c(=O)n2C(C)=O)C(c2ccc(Cl)cc2)c2sc4c(Cl)cccc4c2O3)cc1 (stereo not given) | -14% (active) |
| COc1ccc(Cn2c(SC)nc(=O)n(Cc3ccc(Cl)cc3)c2=O)cc1 | 94.2% |
| O=C(O)CCCc1ccccc1 | 109% |
| NC(=Nc1ccccc1)SCCCSC(N)=Nc1ccccc1 | 82.6% |
| CN1CCN(c2cc(Nc3cc(C4CC4)[nH]n3)nc(Nc3ccc(CC(=O)NCc4cccc(F)c4)cc3)n2)CC1 | 19.9% |
| COc1ccc(-c2cc(-c3ccc(OC)cc3)c3sc(=O)[nH]c3n2)cc1 | 84.7% |
| C=CC(=O)N1CCC(Oc2cc3c(Nc4ccc(Cl)c(Cl)c4F)ncnc3cc2OC)CC1 | 24.7% |
| CCN(CC)c1ccc(/C=C/C=C2\NC(=O)NC2=O)cc1 | 50.8% |
| Oc1ccc(Cc2ccc(O)c(C3CC(c4ccc(Cl)cc4)=NN3)c2)cc1C1CC(c2ccc(Cl)cc2)=NN1 (stereo not given) | -23.6% (active) |
| COc1ccc2[nH]c(-c3ccccc3)cc2c1 | 60.7% |
| Cc1ccc(C2(C)NC(=O)N(CC(=O)Nc3cccc(C)c3)C2=O)cc1 (stereo not given) | 103% |
| COc1cccc(/C=C2\COc3ccc(O)c(O)c3C2=O)c1OC | -24.4% (active) |
| COC1=CC(=O)OC(c2ccc(OC)cc2)C1 (stereo not given) | 78.3% |
| CC(=O)OC(C)C(=O)NCC(C)O (stereo not given) | 86.9% |
| CCCc1cc(=O)oc2c(C(=O)CC(C)C)c(O)c(CC=C(C)C)c(O)c12 | 2.72% (active) |
| COc1ccc(/C=C2\CN(Cc3cn(CCCNc4ccnc5cc(Cl)ccc45)nn3)C/C(=C\c3ccc(OC)c(OC)c3)C2=O)cc1OC | -38% (active) |
| CC(C)=CC/C=C(/C)[C@H]1CC[C@]2(C)[C@@H]1CC[C@@H]1[C@@]3(C)CCCNC(C)(C)[C@@H]3CC[C@]12C | -35.8% [100 µM] (active) |
| CC(C)c1ccc(C(=O)Nc2sc3cc(O)ccc3c2C#N)cc1 | -6.25% (active) |
| CC1C(C)N(C(=O)CCl)c2ccccc2N1C(=O)CCl (stereo not given) | -56.9% (active) |
